Among all 5,500 compounds or so, about 2,000 (36%) were called active. Not shown: some 18% with an inconclusive outcome. Rule as the data show it: active = normalized growth mostly below about 0.91 (no sharp cut-off); inconclusive = no clear call, values can overlap the other calls; inactive = mostly above about 0.92. Some of the results follow.
Experiment: chemical genetic growth profiling, strain panel (AID 1159580);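 also: tested at 20 µM; growth read once vehicle control cultures reached saturation at 30 °C; 1 = growth at the plate median or of vehicle wells; lower values mean less growth of the strain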
Settings: S. cerevisiae deletion strains, growth OD

Measured: normalized growth

CC(=O)O[C@@H]1C[C@@]2(C)[C@H](c3ccoc3)C[C@H]3O[C@]32[C@]2(C)C(=O)C(O)=C3C(C)(C)C(=O)C=C[C@]3(C)C12 (stereo partly drawn)
active: locus YKR001C, strain vps1, active compounds read low 0.812 | locus YLR039C, strain RIC1, active compounds read low 0.513 | locus YLR221C, strain rsa3, active compounds read low 0.863 | locus YLR262C, strain YPT6 (second series), active compounds read low 0.669 | locus YLR262C, strain YPT6, active compounds read low 0.483 | locus YLR268W, strain sec22, active compounds read low 0.832 | locus YLR320W, strain mms22, active compounds read low 0.816 | locus YLR371W, strain rom2, active compounds read low 0.731 | locus YLR418C, strain cdc73, active compounds read low 0.35 | locus YML032C, strain rad52, active compounds read low 0.853 | locus YMR231W, strain pep5, active compounds read low 0.927 | locus YNL071W, strain lat1, active compounds read low 0.736 | locus YNL307C, strain MCK1, active compounds read low 0.571 | locus YNR052C, strain pop2, active compounds read low 0.882 | locus YOL147C, strain pex11, active compounds read low 0.818 | locus YOR144C, strain elg1, active compounds read low 0.864 | locus YOR184W, strain ser1, active compounds read low 0.744 | locus YOR270C, strain vph1, active compounds read low 0.776 | locus YPL051W, strain arl3, active compounds read low 0.895 | locus YPR163C, strain tif3, active compounds read low 0.757 | strain wtn01, active compounds read low 0.864
inactive: locus YJL187C, strain SWE1 (second series), active compounds read low 0.958 | locus YJL187C, strain SWE1, active compounds read low 0.953 | locus YJR043C, strain POL32, active compounds read low 0.97 | locus YJR066W, strain TOR1, active compounds read low 0.888 | locus YKL009W, strain mrt4, active compounds read low 0.94 | locus YKL068W, active compounds read low 0.962 | locus YKL085W, strain MDH1 (second series), active compounds read low 0.993 | locus YKL085W, strain MDH1, active compounds read low 0.993 | locus YKL160W, strain elf1, active compounds read low 0.969 | locus YKR026C, strain gcn3, active compounds read low 0.965 | locus YKR091W, strain srl3, active compounds read low 0.971 | locus YLL001W, strain dnm1, active compounds read low 0.979 | locus YLL026W, active compounds read low 0.96 | locus YLL041C, strain sdh2, active compounds read low 0.976 | locus YLR027C, strain aat2, active compounds read low 0.942 | locus YLR058C, strain SHM2, active compounds read low 0.936 | locus YLR102C, strain apc9, active compounds read low 0.958 | locus YLR113W, strain HOG1, active compounds read low 0.911 | locus YLR258W, strain gsy2, active compounds read low 0.948 | locus YLR342W, strain FKS1, active compounds read low 0.921 | locus YLR357W, strain rsc2, active compounds read low 1.03 | locus YLR370C, strain arc18, active compounds read low 0.927 | locus YLR384C, strain iki3, active compounds read low 0.956 | locus YML016C, strain PPZ1, active compounds read low 0.946 | locus YML120C, strain ndi1, active compounds read low 0.961 | locus YML124C, strain tub3, active compounds read low 0.963 | locus YMR058W, strain fet3, active compounds read low 0.937 | locus YMR078C, strain ctf18, active compounds read low 0.925 | locus YMR125W, strain sto1, active compounds read low 0.957 | locus YMR129W, active compounds read low 0.977 | locus YMR205C, strain PFK2, active compounds read low 0.886 | locus YMR223W, strain ubp8, active compounds read low 0.922 | locus YMR307W, strain GAS1, active compounds read low 0.61 | locus YNL067W, strain RPL9B, active compounds read low 0.985 | locus YNL128W, strain TEP1, active compounds read low 0.914 | locus YNL183C, strain NPR1, active compounds read low 0.909 | locus YNL209W, strain ssb2, active compounds read low 0.974 | locus YNL233W, strain BNI4, active compounds read low 0.935 | locus YNL248C, strain rpa49, active compounds read low 0.952 | locus YNL250W, strain rad50, active compounds read low 1.02 | locus YNL271C, strain bni1, active compounds read low 0.945 | locus YNL298W, strain CLA4, active compounds read low 0.953 | locus YNL322C, strain KRE1 (second series), active compounds read low 0.956 | locus YNR049C, strain mso1, active compounds read low 0.959 | locus YOL006C, strain TOP1, active compounds read low 0.771 | locus YOL012C, strain htz1 0.819 | locus YOR001W, strain rrp6, active compounds read low 0.92 | locus YOR061W, strain CKA2, active compounds read low 0.923 | locus YOR069W, strain VPS5, active compounds read low 0.969 | locus YOR070C, strain gyp1, active compounds read low 0.949 | locus YOR080W, strain dia2, active compounds read low 0.965 | locus YOR083W, strain WHI5, active compounds read low 0.976 | locus YOR106W, strain vam3, active compounds read low 0.942 | locus YOR136W, strain idh2, active compounds read low 0.941 | locus YOR231W, strain MKK1, active compounds read low 0.918 | locus YOR265W, strain rbl2, active compounds read low 0.963 | locus YOR290C, strain snf2, active compounds read low 0.929 | locus YOR316C, strain cot1, active compounds read low 0.962 | locus YPL055C, strain LGE1, active compounds read low 0.803 | locus YPL078C, strain atp4, active compounds read low 0.973 | locus YPL106C, strain sse1, active compounds read low 0.974 | locus YPL240C, strain hsp82, active compounds read low 0.956 | locus YPL241C, strain CIN2, active compounds read low 0.966 | locus YPL256C, strain CLN2, active compounds read low 0.91 | locus YPR119W, strain clb2, active compounds read low 0.959 | locus YPR141C, strain kar3, active compounds read low 0.957 | locus YPR167C, strain met16, active compounds read low 0.945
